“And” between values parts separate entries of the source, which are not always exact repeats. Equal values may be shown once. Records with an inconclusive call do not appear. More than one record can exist for a structure, and the calls need not agree. The source made the active and inactive calls. Rule for the calls, unless noted: active = hit-call score of the fitted dose curve at least 0.9, where 1 is the maximum; inactive = score below 0.9.
Key:
[1] = target: human Vitamin D Receptor (VDR), VDR (gene 7421) (UniProt P11473); assay: ATG_VDR_TRANS: Attagene TRANS-FACTORIAL HepG2 Assay for human Vitamin D Receptor (VDR) (AID 2283022; active = hit-call score of the fitted dose curve at least 0.9, where 1 is the maximum)
Chain of human Vitamin D Receptor (VDR), VDR (gene 7421) (P11473 whole entry, looked up): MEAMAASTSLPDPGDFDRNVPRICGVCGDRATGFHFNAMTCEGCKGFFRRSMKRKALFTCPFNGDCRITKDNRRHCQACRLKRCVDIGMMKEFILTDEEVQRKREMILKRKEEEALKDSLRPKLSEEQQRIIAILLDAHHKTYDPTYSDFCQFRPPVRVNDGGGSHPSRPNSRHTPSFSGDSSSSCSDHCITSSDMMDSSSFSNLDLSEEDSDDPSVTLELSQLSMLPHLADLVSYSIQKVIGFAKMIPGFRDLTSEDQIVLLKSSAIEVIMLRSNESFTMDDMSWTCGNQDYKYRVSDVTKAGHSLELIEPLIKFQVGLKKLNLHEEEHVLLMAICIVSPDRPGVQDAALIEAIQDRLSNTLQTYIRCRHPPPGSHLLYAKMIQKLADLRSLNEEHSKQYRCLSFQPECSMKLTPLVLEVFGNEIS
How it was run: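 Multiplexed TRANS reporter in HepG2; 24 h treatment; reporter mRNA by RT-PCR plus capillary electrophoresis; upregulation scored relative to DMSO.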

[2] = BSK_3C_SRB: Viability Assessment in the BioMAP Diversity Plus: 3C Assay (AID 2283023); settings: primary human endothelial cells (HUVEC);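 note: fitted both ways against DMSO so a hit may be signal rise or drop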
How it was run: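 Overt cytotoxicity is gauged in parallel confluent HUVEC cultures by SRB total-protein staining at the time of biomarker measurement, 24 h after dosing. Gain or loss of signal is fitted versus DMSO.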

[3] = BSK_3C_Vis: BioMAP Diversity Plus: 3C Assay for Morphology Visualization (AID 2283025); settings: primary human endothelial cells (HUVEC);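 note: fitted both ways so gain or loss versus DMSO counts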
How it was run: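 Human umbilical vein endothelial cells in the 3C system were imaged by light microscopy 24 h after chemical dosing to record cell morphology. Activity was fitted bidirectionally against DMSO as negative control and baseline; the endpoint serves as a background control.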

[4] = read-out: Pselectin, SELP (gene 6403); assay: BSK_4H_Pselectin: BioMAP Diversity Plus: 4H Assay for Pselectin Biomarker Activity (AID 2283026); settings: primary human endothelial cells (HUVEC); actives raise or lower the signal
How it was run: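 Primary human umbilical vein endothelial cells were exposed to test chemical for 24 h, then cell-surface P-selectin was quantified by ELISA. Activity was fitted bidirectionally against DMSO as negative control and baseline.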

[5] = BSK_4H_SRB: Viability Assessment in the BioMAP Diversity Plus: 4H Assay (AID 2283027); settings: primary human endothelial cells (HUVEC);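 note: cells exposed to compound for 24 h before staining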;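 for AC50: curves fitted both ways versus DMSO so AC50 may be loss or gain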
How it was run: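 Human umbilical vein endothelial cells, 24 h after chemical dosing; total protein measured by 0.1% sulforhodamine B staining after 10% TCA fixation, read at 560 nm. Bidirectional fitting against DMSO.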

[6] = BSK_BE3C_SRB: Viability Assessment in the BioMAP Diversity Plus: BE3C Assay (AID 2283028); settings: primary human bronchial epithelial cells;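 for AC50: fitted both ways so AC50 may mark signal gain or loss versus DMSO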
How it was run: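 SRB total-protein staining (0.1%, after TCA fixation) of chemically dosed human bronchial epithelial primary cells at 24 h; DMSO serves as the negative control for bidirectional curve fitting.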

[7] = read-out: Thrombomodulin, THBD (gene 7056); assay: BSK_3C_Thrombomodulin: BioMAP Diversity Plus: 3C Assay for Thrombomodulin Biomarker Activity (AID 2283029); settings: primary human endothelial cells (HUVEC); actives raise or lower the signal
How it was run: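 Primary human umbilical vein endothelial cells (3C system) were exposed to chemical for 24 h, then thrombomodulin levels were measured by ELISA. Activity was fitted bidirectionally against the DMSO negative control as baseline.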

[8] = read-out: Urokinase-type plasminogen activator receptor (uPAR), PLAUR (gene 5329); assay: BSK_4H_uPAR: BioMAP Diversity Plus: 4H Assay for Urokinase-type plasminogen activator receptor (uPAR) Biomarker Activity (AID 2283030); settings: primary human endothelial cells (HUVEC); actives raise or lower the signal
How it was run: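 Endpoint derived via bidirectional curve fitting against DMSO baseline; readout was ELISA detection of uPAR on umbilical vein endothelial cells at 24 h post-treatment, with SRB-stained parallel cultures assessing cytotoxicity.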

[9] = read-out: Vascular endothelial growth factor receptor 2 (Homo sapiens) (UniProt P35968); assay: BSK_4H_VEGFRII: BioMAP Diversity Plus: 4H Assay for Vascular endothelial growth factor receptor 2 (VEGFR2) Biomarker Activity (AID 2283031); settings: primary human endothelial cells (HUVEC); actives raise or lower the signal;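 for AC50: cell-surface VEGFR2 protein level quantified by ELISA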
How it was run: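 In this multiplexed HUVEC system, biomarker ELISA was performed after 24 h chemical exposure. Parallel SRB staining (TCA fixation, 560 nm) tracked cytotoxicity; DMSO served as baseline.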

[10] = read-out: Matrix Metallopeptidase 1 (MMP1), MMP1 (gene 4312); assay: BSK_BE3C_MMP1: BioMAP Diversity Plus: BE3C Assay for Matrix Metallopeptidase 1 (MMP1) Biomarker Activity (AID 2283024); settings: primary human bronchial epithelial cells; actives raise or lower the signal
How it was run: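 Primary human bronchial epithelial cells were dosed with test chemicals, and MMP1 levels were measured by ELISA 24 h later. Data were fitted bidirectionally against DMSO as the negative control and activity baseline.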

Measured: AC50

c1ccc2c(c1)Cc1ccccc1-2
not listed: [10]
inactive: all other assays above

CC(O)CO (stereo not drawn)
not listed: [2] | [10]
inactive: all other assays above

CCOC(=O)CC(O)(CC(=O)OCC)C(=O)OCC
not listed: [1] | [2] | [10]
inactive: all other assays above

CCCCCCCCC(=O)O
not listed: [1] | [2]
inactive: all other assays above

CCCCCCCCCCCCc1ccccc1S(=O)(=O)O
active: [3] 39 µM | [6] 7.1 µM
not listed: [2] | [10]
inactive: all other assays above

CC(C)(C)c1cc(C(C)(C)C)c(O)c(C(C)(C)C)c1
active: [10] 10.5 µM | [4] 20 µM | [7] 6.29 µM
not listed: [1] | [2]
inactive: all other assays above

COCC(C)OCC(C)O (stereo not drawn)
active: [3] 39 µM
not listed: [1] | [2] | [10]
inactive: all other assays above

NCC(F)(F)C(F)(F)C(F)(F)C(F)(F)C(F)(F)C(F)(F)C(F)(F)F
active: [9] 7.22 µM
inactive: [1] | [4] | [5] | [6] | [7] | [8] | [9]

O=[N+]([O-])c1ccc(O)cc1
not listed: [1] | [2] | [10]
inactive: all other assays above

O=c1c(-c2ccc(O)cc2)coc2cc(O)ccc12
active: [4] 20 µM
not listed: [1] | [2] | [10]
inactive: all other assays above

CC(C)(C)c1cccc(C(C)(C)C)c1O
not listed: [1] | [2]
inactive: all other assays above

C[C@@H]1C[C@H]2[C@@H]3CCC4=CC(=O)C=C[C@]4(C)[C@@]3(F)[C@@H](O)C[C@]2(C)[C@@]1(O)C(=O)COP(=O)(O)O
not listed: [2] | [10]
inactive: all other assays above

Oc1cc2ccccc2c2ccccc12
inactive: [1]
active: [3] 13.3 µM | [4] 9.99 µM | [5] 16.6 µM | [6] 28.8 µM | [7] 9.55 µM | [8] 13.2 µM | [9] 30.1 µM

CC#C[C@]1(O)CC[C@H]2[C@@H]3CCC4=CC(=O)CCC4=C3[C@@H](c3ccc(N(C)C)cc3)C[C@@]21C
active: [10] 0.623 µM | [4] 29.9 µM | [5] 29.1 µM | [8] 3.97 µM
inactive: [3] | [6] | [7] | [9]

Cc1cc(C)c(O)c(C)c1
not listed: [1] | [2] | [10]
inactive: all other assays above

CCCCC(CC)COC(=O)CCCCC(=O)OCC(CC)CCCC (stereo not drawn)
not listed: [1]
inactive: all other assays above

CCCCCCC(=O)O
not listed: [2] | [10]
inactive: all other assays above

CCCCOCCO
not listed: [1] | [2] | [10]
inactive: all other assays above

CN(C)C=O
not listed: [1] | [2] | [10]
inactive: all other assays above

CCc1nn(C2CCCCC2)c2cc(C3(C#N)CCC(C(=O)O)CC3)ccc12 (stereo not drawn)
active: [3] 39 µM | [4] 4.25 µM | [5] 5.87 µM | [8] 4.94 µM
inactive: [1] | [6] | [7] | [9]

COc1ccc([N+](=O)[O-])cc1N
not listed: [1]
inactive: all other assays above

C#C[C@]1(O)CC[C@H]2[C@@H]3CCC4=CC(=O)CC[C@@H]4[C@H]3CC[C@@]21C
inactive: [3] | [4] | [6] | [7]
active: [2] 5.17 µM | [5] 17.1 µM | [8] 11 µM | [9] 20 µM

OCCC(F)(F)C(F)(F)C(F)(F)C(F)(F)C(F)(F)C(F)(F)F
inactive: [3] | [4] | [5] | [6] | [7] | [8] | [9]
active: [4] 46.8 µM | [9] 7.51 µM

CCCCCCCCOC(=O)CCCCCCCCC(=O)OCCCCCCCC
not listed: [1]
inactive: all other assays above

CC(C)CCCCCCOC(=O)CCCCC(=O)OCCCCCCC(C)C
not listed: [1] | [10]
inactive: all other assays above

OC1CCCCC1
not listed: [2] | [10]
inactive: all other assays above

Oc1cccc(O)c1
not listed: [2] | [10]
inactive: all other assays above

FC(F)(I)C(F)(F)C(F)(F)C(F)(F)C(F)(F)C(F)(F)I
active: [4] 14.6 µM [middle of 5 runs] | [6] 23.6 µM [middle of 5 runs] | [7] 30 µM [middle of 4 runs] | [9] 55.1 µM and 7.3 µM
inactive: [7] | [9]

N#C[C@@H]1CC(F)(F)CN1C(=O)CNC1CC2CCC(C1)N2c1ncccn1 (stereo partly drawn)
active: [3] 5.57 µM
not listed: [1] | [2]
inactive: all other assays above

O=C(O)c1ccccc1C(c1ccc(O)cc1)c1ccc(O)cc1
not listed: [1] | [10]
inactive: all other assays above

c1ccc2c(c1)ccc1ccccc12
not listed: [2] | [10]
inactive: all other assays above

CCCCCCCCCCCCN1CCCC1=O
inactive: [1] | [7] | [9]
active: [3] 37.3 µM | [4] 30 µM | [5] 33.4 µM | [6] 32.8 µM | [8] 34.9 µM

O=C(OCCOCCOC(=O)c1ccccc1)c1ccccc1
not listed: [1] | [2] | [10]
inactive: all other assays above

CC(C)(C)CC(C)(C)c1ccc(O)c(-n2nc3ccccc3n2)c1
not listed: [2] | [10]
inactive: all other assays above

OC1CCC(C2CCCCC2)CC1 (stereo not drawn)
not listed: [2] | [10]
inactive: all other assays above

COCC(C)O (stereo not drawn)
not listed: [2] | [10]
inactive: all other assays above

From PubChem BioAssay (EPA / NIEHS)
